Source: PubChem BioAssay (NCATS)
Results filed as inconclusive are left out. Calls of active or inactive are those of the source. Unless noted, calls come from the whole dose curve; as a rule, active = well fitted curve in the direction sought with a large enough effect; inconclusive = small, poorly fitted or top-dose-only effect, or another doubt; inactive = no such curve, though single readings can be large; an effect the other way counts as inactive or inconclusive.

Experiments:
[1] = Nrf2 qHTS screen for inhibitors: Validation (AID 493153; active = well fitted inhibition curve with a large enough effect in the main read-out, with a control signal flat, not every such curve was filed as active); conditions: Potency: luciferase luminescence; viability change: measured here: cytotoxicity max response
Summary of the method: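 Luminescence from an ARE-firefly luciferase reporter in A549 cells gives Nrf2 inhibition; an earlier CellTiter-Fluor fluorescent read flags cytotoxicity. Cells in 5% FBS OPTI-MEM received compound dilution series for 18-24 h at 37°C.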

[2] = qHTS for Inhibitors of Cell Surface uPA Generation: Validation Assay (AID 493164)
Summary of the method: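 RAW 264.7 cells (4000/well) were plated overnight, then exposed for 18 h at 37 C, 5% CO2 to compounds in a 7-point 1:5 titration (2.45 nM–38.3 uM final). Intracellular ATP was read by ATP-Lite luminescence.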

[3] = target: Galactokinase (Homo sapiens) (UniProt P51570); experiment: qHTS Validation Assay for Inhibitors of Human Galactokinase (GALK) (AID 493189)
Chain of Galactokinase (Homo sapiens) (P51570 whole entry, looked up): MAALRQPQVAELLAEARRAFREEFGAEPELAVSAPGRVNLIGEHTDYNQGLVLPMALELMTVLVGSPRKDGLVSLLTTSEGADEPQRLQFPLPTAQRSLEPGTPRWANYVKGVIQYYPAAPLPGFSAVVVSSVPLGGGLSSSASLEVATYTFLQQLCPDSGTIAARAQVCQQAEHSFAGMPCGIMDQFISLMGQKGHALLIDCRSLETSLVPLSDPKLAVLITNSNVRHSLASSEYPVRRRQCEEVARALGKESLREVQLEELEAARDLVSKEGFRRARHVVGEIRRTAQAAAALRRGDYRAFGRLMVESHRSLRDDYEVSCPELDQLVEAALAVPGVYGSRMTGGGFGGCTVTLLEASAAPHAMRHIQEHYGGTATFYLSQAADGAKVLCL
Summary of the method: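 GALK (5 nM) with 35 uM ATP and 100 uM galactose in HEPES pH 8.0 with MgCl2, NaCl, DTT and BSA. Reaction ran 1 h at room temperature. Residual ATP read by Kinase-Glo Plus luminescence.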

[4] = Validation screen for small molecules that induce DNA re-replication in SW480 colon adenocarcinoma cells (AID 504364)
Summary of the method: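 250 cells/well; compound pinned in; 48 hr, 37 C, 5% CO2; Hoechst added, 40 min; nuclear fluorescence imaged, 405 ex / 500-530 em; re-replication scored as increase in high-intensity nuclei.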

[5] = target: Peptidyl-prolyl cis-trans isomerase NIMA-interacting 1 (Homo sapiens) (UniProt Q13526); experiment: qHTS Validation Assay to Find Inhibitors of Pin1 (AID 504536; active = well fitted inhibition curve with a large enough effect in the polarisation, with a control signal flat, not every such curve was filed as active; the % refers to the polarisation)
Chain of Peptidyl-prolyl cis-trans isomerase NIMA-interacting 1 (Homo sapiens) (Q13526 whole entry, looked up): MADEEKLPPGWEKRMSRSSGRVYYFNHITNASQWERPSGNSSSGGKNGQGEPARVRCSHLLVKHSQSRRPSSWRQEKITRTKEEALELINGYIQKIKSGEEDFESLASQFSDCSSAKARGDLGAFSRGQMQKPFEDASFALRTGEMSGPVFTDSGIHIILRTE
Summary of the method: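 Fluorescence polarization competition: compounds (titration) displace HiFluor-488-labeled Pin1-1b peptide from Pin1 (0.3 uM final) in pH 7.5 HEPES buffer with DTT, 10 min at room temperature; %Activity normalized to no-enzyme wells, curves fitted.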

[6] = target: Phosphoglycerate kinase, glycosomal (Trypanosoma brucei brucei) (UniProt P07378); experiment: qHTS Validation Assay to Find Inhibitors of Phosphoglycerate Kinase (AID 504547)
Chain of Phosphoglycerate kinase, glycosomal (Trypanosoma brucei brucei) (P07378 whole entry, looked up): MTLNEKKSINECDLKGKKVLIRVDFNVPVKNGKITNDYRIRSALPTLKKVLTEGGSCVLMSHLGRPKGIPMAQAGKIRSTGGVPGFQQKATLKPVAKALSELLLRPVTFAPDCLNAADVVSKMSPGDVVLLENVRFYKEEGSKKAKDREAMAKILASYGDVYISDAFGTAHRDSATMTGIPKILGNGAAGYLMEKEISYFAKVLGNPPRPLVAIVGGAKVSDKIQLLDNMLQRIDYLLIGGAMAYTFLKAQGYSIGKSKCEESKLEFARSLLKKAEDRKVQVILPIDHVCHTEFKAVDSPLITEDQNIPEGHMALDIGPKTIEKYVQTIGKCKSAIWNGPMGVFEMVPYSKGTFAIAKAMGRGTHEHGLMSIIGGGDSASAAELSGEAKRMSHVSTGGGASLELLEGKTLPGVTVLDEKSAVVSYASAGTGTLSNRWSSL
Summary of the method: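 Inhibition of the enzyme is judged by a Kinase-Glo Plus luminescent signal following a one-hour incubation at room temperature. Because 1,3-BPG is unstable, it is made in situ by GAPDH at 100nM final; no-PGK wells define the baseline.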

[7] = target: phosphoglycerate mutase (Leishmania major) (UniProt Q4Q090); experiment: qHTS Validation Assay to Find Inhibitors of Phosphoglycerate Mutase (AID 504548); conditions: Potency: inhibition qHTS;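 note: end-point luminescence from Kinase-GloPlus after the PGAM reaction; series mostly up to about 58 µM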
Chain of phosphoglycerate mutase (Leishmania major) (Q4Q090 1-553): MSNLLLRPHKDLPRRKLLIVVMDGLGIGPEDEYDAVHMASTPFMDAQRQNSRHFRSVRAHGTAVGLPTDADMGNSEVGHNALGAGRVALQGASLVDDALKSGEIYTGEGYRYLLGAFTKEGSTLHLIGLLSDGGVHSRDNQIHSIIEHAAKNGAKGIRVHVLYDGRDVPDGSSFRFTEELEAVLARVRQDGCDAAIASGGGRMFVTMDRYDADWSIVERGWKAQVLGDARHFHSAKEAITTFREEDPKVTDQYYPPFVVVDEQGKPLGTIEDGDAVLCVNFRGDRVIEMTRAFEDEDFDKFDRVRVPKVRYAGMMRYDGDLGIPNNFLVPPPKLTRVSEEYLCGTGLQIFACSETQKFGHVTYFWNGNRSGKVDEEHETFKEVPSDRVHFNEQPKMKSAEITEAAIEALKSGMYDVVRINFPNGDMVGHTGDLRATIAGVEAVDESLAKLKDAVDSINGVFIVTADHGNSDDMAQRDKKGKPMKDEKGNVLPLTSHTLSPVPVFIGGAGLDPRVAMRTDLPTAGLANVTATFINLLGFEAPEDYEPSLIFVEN
Summary of the method: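 L. major PGAM (1.25nM final) was added to substrate buffer and pinned compound, incubated 45 minutes at room temperature, then Kinase-GloPlus added; luminescence read after 10 minutes. Buffer: 100 mM TEA pH 7.6, 5 mM MgCl2, 0.01% Tween-20.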

[8] = target: Ubiquitin carboxyl-terminal hydrolase 1 (Homo sapiens) (UniProt O94782); experiment: Inhibitors of USP1/UAF1: Pilot qHTS (AID 504865); note: nearly all actives have a fitted effect of over 35% in size; note: potency is the fitted concentration of half-maximal effect
Chain of Ubiquitin carboxyl-terminal hydrolase 1 (Homo sapiens) (O94782 whole entry, looked up): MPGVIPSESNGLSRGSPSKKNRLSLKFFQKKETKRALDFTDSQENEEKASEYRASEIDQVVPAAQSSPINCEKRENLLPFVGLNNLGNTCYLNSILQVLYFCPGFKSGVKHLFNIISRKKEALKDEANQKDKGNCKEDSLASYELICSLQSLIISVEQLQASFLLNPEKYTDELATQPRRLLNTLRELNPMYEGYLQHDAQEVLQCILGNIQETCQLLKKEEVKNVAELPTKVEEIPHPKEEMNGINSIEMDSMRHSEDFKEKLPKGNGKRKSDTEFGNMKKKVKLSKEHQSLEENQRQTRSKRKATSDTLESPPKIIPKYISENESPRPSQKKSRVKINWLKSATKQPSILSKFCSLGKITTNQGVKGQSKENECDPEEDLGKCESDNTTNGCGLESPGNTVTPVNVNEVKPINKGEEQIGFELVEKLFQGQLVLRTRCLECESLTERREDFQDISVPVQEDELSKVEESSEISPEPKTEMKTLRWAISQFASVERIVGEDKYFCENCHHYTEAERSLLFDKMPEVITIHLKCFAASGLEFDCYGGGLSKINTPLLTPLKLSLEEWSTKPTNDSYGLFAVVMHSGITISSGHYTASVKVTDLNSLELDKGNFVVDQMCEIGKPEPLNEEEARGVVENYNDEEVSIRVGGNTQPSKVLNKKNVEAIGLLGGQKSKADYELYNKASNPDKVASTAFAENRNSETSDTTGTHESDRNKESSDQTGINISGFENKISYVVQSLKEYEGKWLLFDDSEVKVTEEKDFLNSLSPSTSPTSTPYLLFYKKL
Summary of the method: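 USP1/UAF1 complex at 1 nM preincubated 15 min at room temperature with compound, then Ub-Rho substrate added at 150 nM final. Fluorescence (480/540 nm) read kinetically in 50 mM HEPES pH 7.8, 0.5 mM EDTA, 1 mM TCEP, 0.1 mg/ml BSA, 0.01% Tween-20.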

[9] = qHTS for Inhibitors of ATXN expression: Validation of Cytotoxic Assay (AID 588349)
Summary of the method: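 Read-out: ATP-based luminescence (CellTiter Glo) reflecting viability of HEK293 cells after 72 hr incubation at 37 degrees C with a concentration series of each compound.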

[10] = qHTS for Inhibitors of ATXN expression: Validation (AID 588378); note: series mostly up to about 57 µM; nearly all actives have a fitted effect of over 75% in size
Summary of the method: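 HEK293 cells carrying ATXN2-firefly luciferase reporter, treated with compound 24 h at 37 °C. Viability read first by CellTiter-Fluor (405/525 nm), then reporter expression by Bright-Glo luminescence; controls were a known ATXN2 expression inhibitor and a luciferase inhibitor.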

N=C(N)c1ccc(N)cc1
3.63%: viability change [1]
inactive: Potency [1] | outcome [2] | Potency [3] | Potency [4] | Potency [5] | Potency [6] | Potency [7] | Potency [8] | Potency [9] | Potency [10]

O=C(O)/C=C/c1ccc(O)c(O)c1
3.15%: viability change [1]
inactive: Potency [1] | outcome [2] | Potency [3] | Potency [4] | Potency [5] | Potency [6] | Potency [7] | Potency [8] | Potency [9] | Potency [10]

CCN1C(=O)C=CC1=O
1.81%: viability change [1]
inactive: Potency [1] | outcome [2] | Potency [3] | Potency [4] | Potency [5] | Potency [6] | Potency [7] | Potency [8] | Potency [9] | Potency [10]

NCCCCN
inactive: Potency [1] | outcome [2] | Potency [3] | Potency [4] | Potency [5] | Potency [6] | Potency [7] | Potency [8] | Potency [9] | Potency [10]
-1.47%: viability change [1]

NC1(C(=O)O)CCCCC1
inactive: Potency [1] | outcome [2] | Potency [3] | Potency [4] | Potency [5] | Potency [6] | Potency [7] | Potency [8] | Potency [9] | Potency [10]
-4.89%: viability change [1]

CC(C)(CO)Cc1cc(C(C)(C)C)c(O)c(C(C)(C)C)c1
10.3%: viability change [1]
inactive: Potency [1] | outcome [2] | Potency [3] | Potency [4] | Potency [5] | Potency [6] | Potency [7]

O=C(O)c1cc(=O)cc(C(=O)O)[nH]1
-5.74%: viability change [1]
inactive: Potency [1] | outcome [2] | Potency [3] | Potency [4] | Potency [5] | Potency [6] | Potency [7] | Potency [8] | Potency [9] | Potency [10]

NCCS(=O)O
6.69%: viability change [1]
inactive: Potency [1] | outcome [2] | Potency [3] | Potency [4] | Potency [5] | Potency [6] | Potency [7] | Potency [8] | Potency [9] | Potency [10]

Fc1ccc(CN(C2=NCCN2)c2c(Cl)cccc2Cl)cc1
-18.2%: viability change [1]
inactive: Potency [1] | outcome [2] | Potency [3] | Potency [4] | Potency [5] | Potency [6] | Potency [7] | Potency [8]

C#CCn1c(=O)c2c(ncn2C)n(C)c1=O
4.85%: viability change [1]
inactive: Potency [1] | outcome [2] | Potency [3] | Potency [4] | Potency [5] | Potency [6] | Potency [7] | Potency [8] | Potency [9] | Potency [10]

COC(=O)C(N)Cc1ccc(Cl)cc1 (centres undefined)
9.57%: viability change [1]
inactive: Potency [1] | outcome [2] | Potency [3] | Potency [4] | Potency [5] | Potency [6] | Potency [7] | Potency [8] | Potency [9] | Potency [10]

C#CC(N)CCC(=O)O (centres undefined)
inactive: Potency [1] | outcome [2] | Potency [3] | Potency [4] | Potency [5] | Potency [6] | Potency [7] | Potency [8] | Potency [9] | Potency [10]
2.08%: viability change [1]

COc1ccc(CCN(C)CCc2ccc(OC)c(OC)c2)cc1OC
inactive: Potency [1] | outcome [2] | Potency [3] | Potency [4] | Potency [5] | Potency [6] | Potency [7] | Potency [8] | Potency [9] | Potency [10]
4.35%: viability change [1]

CCN(c1nc(N)c(C(=O)N=C(N)N)nc1Cl)C(C)C
-6.66%: viability change [1]
inactive: Potency [1] | outcome [2] | Potency [3] | Potency [4] | Potency [5] | Potency [6] | Potency [7] | Potency [8] | Potency [9] | Potency [10]

CSC(=N)N
inactive: Potency [1] | outcome [2] | Potency [3] | Potency [4] | Potency [5] | Potency [6] | Potency [7] | Potency [8] | Potency [9] | Potency [10]
-21.7%: viability change [1]

O=[N+]([O-])c1cccc2c(Br)[nH]nc12
2.48%: viability change [1]
inactive: Potency [1] | outcome [2] | Potency [3] | Potency [4] | Potency [5] | Potency [6] | Potency [7] | Potency [8] | Potency [9] | Potency [10]

N=C(N)SCCN
0.333%: viability change [1]
inactive: Potency [1] | outcome [2] | Potency [3] | Potency [4] | Potency [5] | Potency [6] | Potency [7] | Potency [8] | Potency [9] | Potency [10]

COc1cc(C(O)C(=O)O)ccc1O (centres undefined)
inactive: Potency [1] | outcome [2] | Potency [3] | Potency [4] | Potency [5] | Potency [6] | Potency [7] | Potency [8] | Potency [9] | Potency [10]
10.2%: viability change [1]

N[C@@H](CS(=O)O)C(=O)O
-0.201%: viability change [1]
inactive: Potency [1] | outcome [2] | Potency [3] | Potency [4] | Potency [5] | Potency [6] | Potency [7] | Potency [8] | Potency [9] | Potency [10]

CC1CCN(CC[C@H]2CCCN2S(=O)(=O)c2cccc(O)c2)CC1
8.25%: viability change [1]
inactive: Potency [1] | outcome [2] | Potency [3] | Potency [4] | Potency [5] | Potency [6] | Potency [7] | Potency [8] | Potency [9] | Potency [10]

C[C@@]1(C2CCCC2)Cc2cc(OCC(=O)O)c(Cl)c(Cl)c2C1=O
-4.41%: viability change [1]
inactive: Potency [1] | outcome [2] | Potency [3] | Potency [4] | Potency [5] | Potency [6] | Potency [7] | Potency [8] | Potency [9] | Potency [10]

S=C(S)N1CCCC1
-3.57%: viability change [1]
inactive: Potency [1] | outcome [2] | Potency [3] | Potency [4] | Potency [5] | Potency [6] | Potency [7] | Potency [8] | Potency [9] | Potency [10]

Nc1ccc(-c2nc3ccc(-c4nc5ccc(N)cc5[nH]4)cc3[nH]2)cc1
active: Potency [8] 50.1 µM
-10.2%: viability change [1]
inactive: Potency [1] | outcome [2] | Potency [3] | Potency [4] | Potency [5] | Potency [6] | Potency [7] | Potency [9] | Potency [10]

OC[C@H]1O[C@@H](n2cnc3cncnc32)[C@H](O)[C@@H]1O
10.1%: viability change [1]
inactive: Potency [1] | outcome [2] | Potency [3] | Potency [4] | Potency [5] | Potency [6] | Potency [7] | Potency [8] | Potency [9] | Potency [10]
